Laboratory results taken from PubChem BioAssay.
Active and inactive are the calls of the source.

How the values were obtained:
[1] = optical density shifts of acrAB sulA E. coli – strain DRC41, OD650, 48 h, E. coli filamentation inducer project, primary screen (AID 1152); details: higher = more signal, called active from +8 up or from −8 down;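 note: E. coli MC1000 strain DRC41 lacking acrAB efflux pump and sulA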
[2] = probe aLefty1 binding on compound microarray – biochemical, small-molecule microarray, 635/667 nm fluorescence, primary screen (AID 1153); details: higher = more signal;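 note: score merges spot fluorescence with signal-to-noise ratio from the scanned slide images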
[3] = plasmodial surface anion channel blockers, osmotic lysis – cell-based, P. falciparum Indochina, OD700, 1 h, primary screen (AID 1154); details: P. falciparum Indochina infected RBC osmotic lysis, higher = more signal, called active from +8 up or from −8 down
[4] = plasmodial surface anion channel blockers, osmotic lysis – cell-based, P. falciparum Indochina, OD700, 2 h, primary screen (AID 1155);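 note: lysis reports solute entry through the parasite surface anion channel PSAC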; details: P. falciparum Indochina infected erythrocytes, higher = more signal, called active from +8 up or from −8 down
[5] = changes in parasitized red cell lysis, either direction – P. falciparum Indochina, OD700, 3 h, PSAC antagonist project, primary screen (AID 1156); details: P. falciparum-infected erythrocytes, osmotic lysis, higher = more signal, called active from +8 up or from −8 down
[6] = plasmodial surface anion channel blockers, osmotic lysis – cell-based, P. falciparum Indochina, OD700, 18 h, primary screen (AID 1157); details: P. falciparum Indochina infected erythrocytes, osmotic lysis OD700, 18 h; higher = more signal, called active from +8 up or from −8 down
[7] = S6 kinase pathway phospho-S6 level changes – cell-based, A549, cytoblot, luminescence, serum-stimulated, primary screen (AID 1158); details: 5 h, higher = more signal;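 note: serum-stimulated A549 lung adenocarcinoma cells; signal is phosphorylated S6 detected by cytoblot immunostaining with HRP secondary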
[8] = biological target: NADPH oxidase 2 (Homo sapiens) (UniProt P04839); assay: compounds shifting NOX2 Amplex Red fluorescence – cell-based, HEK293-NOX2, PMA-stimulated, NOX inhibitor project, primary screen (AID 1159); details: 45 min, higher = more signal, called active from +8 up or from −8 down; note: test concentration not given here
Chain of NADPH oxidase 2 (Homo sapiens) (P04839 whole entry, looked up): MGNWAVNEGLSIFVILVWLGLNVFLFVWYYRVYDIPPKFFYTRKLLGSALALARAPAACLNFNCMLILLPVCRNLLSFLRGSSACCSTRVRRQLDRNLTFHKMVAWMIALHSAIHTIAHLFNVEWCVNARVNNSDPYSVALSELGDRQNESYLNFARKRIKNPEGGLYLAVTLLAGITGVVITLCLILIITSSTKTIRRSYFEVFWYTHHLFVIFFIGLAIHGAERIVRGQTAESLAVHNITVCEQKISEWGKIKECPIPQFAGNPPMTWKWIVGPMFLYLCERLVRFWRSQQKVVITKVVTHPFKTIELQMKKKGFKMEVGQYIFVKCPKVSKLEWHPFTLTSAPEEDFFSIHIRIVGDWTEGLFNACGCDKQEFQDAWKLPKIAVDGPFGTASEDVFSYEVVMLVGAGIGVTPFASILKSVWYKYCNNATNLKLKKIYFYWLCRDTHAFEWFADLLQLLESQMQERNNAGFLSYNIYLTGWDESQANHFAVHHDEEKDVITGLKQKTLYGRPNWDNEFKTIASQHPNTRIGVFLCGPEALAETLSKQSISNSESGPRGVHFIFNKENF

[9] = biological target: NADPH oxidase 4 (Homo sapiens) (UniProt Q9NPH5); assay: compounds shifting NOX4 Amplex Red fluorescence – cell-based, HEK293-NOX4, tetracycline-induced, NOX inhibitor project, primary screen (AID 1160); details: HEK293-NOX4, Amplex Red H2O2 fluorescence, 45 min; higher = more signal, called active from +8 up or from −8 down
Chain of NADPH oxidase 4 (Homo sapiens) (Q9NPH5 whole entry, looked up): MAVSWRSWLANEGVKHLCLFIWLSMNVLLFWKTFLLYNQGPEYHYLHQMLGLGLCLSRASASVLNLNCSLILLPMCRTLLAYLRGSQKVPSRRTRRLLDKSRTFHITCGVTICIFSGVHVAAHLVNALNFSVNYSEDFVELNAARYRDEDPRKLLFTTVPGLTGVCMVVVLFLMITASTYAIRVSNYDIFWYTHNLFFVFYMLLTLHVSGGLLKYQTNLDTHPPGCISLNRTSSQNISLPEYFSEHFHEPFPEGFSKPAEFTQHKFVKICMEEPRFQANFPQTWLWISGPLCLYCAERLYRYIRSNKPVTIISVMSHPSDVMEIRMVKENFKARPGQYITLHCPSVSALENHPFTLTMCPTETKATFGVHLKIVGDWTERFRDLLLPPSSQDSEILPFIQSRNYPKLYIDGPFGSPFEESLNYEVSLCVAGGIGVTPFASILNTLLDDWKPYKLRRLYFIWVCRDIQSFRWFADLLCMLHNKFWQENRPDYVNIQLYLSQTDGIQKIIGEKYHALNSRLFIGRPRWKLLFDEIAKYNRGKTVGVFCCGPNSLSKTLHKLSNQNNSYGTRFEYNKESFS

[10] = biological target: NADPH oxidase 5 (Homo sapiens) (UniProt Q96PH1); assay: compounds shifting NOX5 Amplex Red fluorescence – cell-based, HEK293-NOX5, NOX inhibitor project, primary screen (AID 1161); details: HEK293-NOX5, ionomycin, 45 min, higher = more signal
Chain of NADPH oxidase 5 (Homo sapiens) (Q96PH1 whole entry, looked up): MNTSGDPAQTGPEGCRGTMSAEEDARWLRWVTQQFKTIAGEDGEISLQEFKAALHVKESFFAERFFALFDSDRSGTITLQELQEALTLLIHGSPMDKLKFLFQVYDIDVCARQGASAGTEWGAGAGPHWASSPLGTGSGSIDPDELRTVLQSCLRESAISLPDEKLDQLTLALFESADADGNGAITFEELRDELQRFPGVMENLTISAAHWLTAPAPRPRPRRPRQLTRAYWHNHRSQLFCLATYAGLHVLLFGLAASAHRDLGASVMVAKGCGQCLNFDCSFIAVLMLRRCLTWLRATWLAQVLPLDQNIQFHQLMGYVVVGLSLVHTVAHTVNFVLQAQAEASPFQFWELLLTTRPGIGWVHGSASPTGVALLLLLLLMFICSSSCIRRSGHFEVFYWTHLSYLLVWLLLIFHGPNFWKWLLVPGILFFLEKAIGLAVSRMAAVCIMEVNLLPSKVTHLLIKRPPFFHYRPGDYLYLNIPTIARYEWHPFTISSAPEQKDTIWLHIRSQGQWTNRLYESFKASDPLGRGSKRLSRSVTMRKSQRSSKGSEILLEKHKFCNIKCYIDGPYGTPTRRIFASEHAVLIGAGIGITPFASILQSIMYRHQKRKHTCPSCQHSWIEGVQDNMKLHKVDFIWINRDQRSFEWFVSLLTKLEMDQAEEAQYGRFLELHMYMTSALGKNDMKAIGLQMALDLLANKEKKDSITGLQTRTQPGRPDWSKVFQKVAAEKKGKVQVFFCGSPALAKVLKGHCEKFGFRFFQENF

[11] = compound effects on lung adenocarcinoma cell viability – A549, calcein-AM fluorescence, 48 h, basal, profiling panel (AID 1162); details: higher = more signal; note: test concentration not given here
[12] = compound effects on differentiated 3T3-L1 adipocyte viability – cell-based, 3T3-L1 adipocytes, calcein-AM fluorescence, 48 h, basal, profiling panel (AID 1163); details: 3T3-L1 adipocytes viability, higher = more signal; note: test concentration not given here
[13] = compound effects on hepatocellular carcinoma cell viability – HepG2, calcein-AM fluorescence, 48 h, basal, profiling panel (AID 1164); details: higher = more signal; note: test concentration not given here
[14] = compound effects on multiple myeloma cell viability – MM1S, calcein-AM fluorescence, 48 h, basal, profiling panel (AID 1165); details: higher = more signal;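 note: viability of MM1S multiple myeloma cells under basal unstimulated conditions; test concentration not given here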
[15] = calcein-AM signal in unstimulated myeloma cells – cell-based, calcein-AM fluorescence, 48 h, PK04 Diversity Set, profiling panel (AID 1166); details: RPMI8226 myeloma viability, higher = more signal;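 note: cells grown under basal conditions without added stimulus; test concentration not given here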
[16] = JC-1 mitochondrial signal, unstimulated HepG2 cells – cell-based, JC-1 fluorescence, 24 h, 100 nL compound, profiling panel (AID 1167); details: HepG2 mitochondrial potential, higher = more signal; note: test concentration not given here
[17] = JC-1 mitochondrial signal, unstimulated adipocytes – cell-based, JC-1 fluorescence, 3T3-L1 adipocytes, 24 h, 100 nL compound, profiling panel (AID 1168); details: JC-1 mitochondrial fluorescence, higher = more signal, called active from +8 up or from −8 down; note: test concentration not given here
[18] = JC-1 mitochondrial signal, unstimulated myeloma cells – cell-based, JC-1 fluorescence, RPMI8226, 24 h, 100 nL compound, profiling panel (AID 1169); details: JC-1 mitochondrial potential fluorescence, higher = more signal; note: test concentration not given here
[19] = JC-1 mitochondrial signal, unstimulated MM1S myeloma – cell-based, JC-1 fluorescence, 24 h, 100 nL compound, profiling panel (AID 1170); details: MM1S mitochondrial potential, higher = more signal; note: test concentration not given here
[20] = resazurin metabolic signal in A549 cells – cell-based, resazurin fluorescence, 24 h, PK04 Diversity Set, profiling panel (AID 1171); details: A549 viability, higher = more signal, called active from +8 up or from −8 down; note: test concentration not given here

Compound | z-score [1] | composite z-score [2] | z-score [3] | z-score [4] | z-score [5] | z-score [6] | z-score [7] | z-score [8] | z-score [9] | z-score [10] | z-score [11] | z-score [12] | z-score [13] | z-score [14] | z-score [15] | z-score [16] | z-score [17] | z-score [18] | z-score [19] | z-score [20]
CC(C)(C)OC(=O)CC[C@@]1(C(=O)NCCN2CCOCC2)N=C(c2ccc(OCCCO)cc2)O[C@@H]1c1ccccc1 | 1.18 (inactive) | 0.296 | 14.8 (active) | 1.8 (inactive) | 0.267 (inactive) | 0.813 (inactive) | 0.413 | 0.63 (inactive) | 1.03 (inactive) | 1.8 | 0.694 | 0.571 | 0.564 | 0.586 | 1.26 | -0.0256 | 0.66 (inactive) | -0.707 | -0.514 | -0.24 (inactive)
O=C1C2C=CC(C(O)c3cccs3)N(Nc3ccccc3F)C2C(=O)N1c1ccccc1 (stereo not given) | 0.386 (inactive) | 0.248 | 1.35 (inactive) | -0.506 (inactive) | -1.27 (inactive) | -1.23 (inactive) | 0.224 | -0.932 (inactive) | -3.7 (inactive) | -1.78 | -0.543 | 0.289 | -0.901 | 0.46 | 0.167 | -0.686 | 0.321 (inactive) | 0.635 | -0.947 | 0.433 (inactive)
COC(=O)[C@@]1(Cc2ccc(OC)cc2)[C@H]2c3cc(C(=O)N4CCCC4)n(Cc4cc(F)cc5c4OCOC5)c3C[C@H]2CN1C(=O)c1ccccc1 | -2.14 (inactive) | -0.12 | 1.15 (inactive) | 0.142 (inactive) | 0.951 (inactive) | 0.522 (inactive) | -0.0863 | -0.327 (inactive) | -1.94 (inactive) | -1.06 | -1.67 | -0.151 | -0.675 | -3.31 | -3.81 | 0.912 | -0.562 (inactive) | -0.753 | -2.72 | -1.5 (inactive)
CCOC(=O)C1=CC[C@@H](c2ccccc2)N(S(=O)(=O)c2ccc(C)cc2)[C@H]1C(=O)OCC | -0.488 (inactive) | 0.632 | 3.81 (inactive) | 1.17 (inactive) | -0.54 (inactive) | 0.583 (inactive) | -0.338 | 0.439 (inactive) | -1.45 (inactive) | -0.75 | -0.613 | -0.467 | -0.111 | 0.884 | 0.0651 | 3 | 0.252 (inactive) | -0.619 | -1.24 | 0.706 (inactive)
COCCOC(=O)N1C(=O)[C@@]2(c3cc(C#CCCO)ccc31)[C@H](c1ccc(O)cc1)N1[C@H](c3ccccc3)[C@H](c3ccccc3)OC(=O)[C@H]1[C@@H]2C(N)=O | -0.595 (inactive) | 0.501 | 6.55 (inactive) | 1.15 (inactive) | 0.152 (inactive) | 0.311 (inactive) | -0.218 | 0.712 (inactive) | -0.952 (inactive) | 0.23 | 0.111 | -0.0323 | 1.97 | 0.189 | -0.934 | -0.958 | -1.44 (inactive) | 0.057 | -0.915 | -0.322 (inactive)
Cc1ccc(F)cc1S(=O)(=O)N[C@@H]1CCN(Cc2ccc(-c3ccccc3)cc2)C1 | -19.4 (active) | 0.121 | 13 (active) | 2.34 (inactive) | 0.349 (inactive) | 1.41 (inactive) | -0.275 | 0.335 (inactive) | -1.62 (inactive) | -1.57 | -1.8 | -1.3 | -4.73 | -3.15 | -4.09 | -1.82 | -0.516 (inactive) | -0.69 | -2.99 | -0.464 (inactive)
CO[C@H]1O[C@H](CO)[C@@H](OC(=O)Nc2ccc3c(c2)OCO3)[C@H](OC(=O)Nc2ccccc2)[C@H]1OC(=O)Nc1ccccc1 | -0.495 (inactive) | 0.227 | 4.11 (inactive) | 0.777 (inactive) | 0.756 (inactive) | 0.421 (inactive) | 0.258 | -6.93 (inactive) | -0.649 (inactive) | -2.08 | -2.08 | 1.11 | -2.7 | -1.67 | -2.56 | -0.812 | 1.42 (inactive) | -0.442 | -1.37 | -3.25 (inactive)
COCCOC(=O)N1C(=O)[C@@]2(c3ccccc31)[C@H](c1ccc(O)cc1)N1[C@H](c3ccccc3)[C@H](c3ccccc3)OC(=O)[C@H]1[C@@H]2C(=O)N1CCc2cc(OC)c(OC)cc2C1 | 0.682 (inactive) | -0.181 | 0.428 (inactive) | -0.261 (inactive) | 0.0172 (inactive) | -1 (inactive) | 1.55 | 0.343 (inactive) | 0.594 (inactive) | 1.95 | 0.823 | 0.748 | 2.31 | 0.448 | -0.368 | 0.893 | 2.9 (inactive) | 0.228 | 0.296 | -0.275 (inactive)
COCCOC(=O)N1C(=O)[C@@]2(c3ccccc31)[C@H](C(=O)NC[C@H](O)c1ccccc1)[C@H]1C(=O)O[C@H](c3ccccc3)[C@H](c3ccccc3)N1[C@@H]2c1ccc(OCCO)cc1 | 1.32 (inactive) | -0.496 | 3.97 (inactive) | 1.89 (inactive) | 0.968 (inactive) | 0.999 (inactive) | 0.29 | 0.463 (inactive) | 1.13 (inactive) | -0.739 | -0.656 | 1.13 | -0.655 | -0.233 | -0.773 | 0.546 | 0.843 (inactive) | -0.598 | -0.295 | 0.377 (inactive)
